Bioassay records as filed in PubChem BioAssay.
Sampled rows, rich in hits. Any-hit rate of the full collection: about 1.6%.
KCNQ2 pot = potentiators of rat KCNQ2 potassium channel; AID 2239, 2010; B-score at 10 µM; Potassium voltage-gated channel subfamily KQT member 2 (Rattus norvegicus), O88943; hit rate 0.54% among 310,000; CHO-K1 KCNQ2, FluxOR thallium flux fluorescence; active compounds read high;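 active = fluorescence ratio B-score at least 3 SD of library B-scores, with initial fluorescence B-score within 3 of them, cut at about 5.3 in these data; same plate scores as AID 2156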;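 note: B-score of peak minus minimum over baseline fluorescence ratio after K+ and Tl+ stimulus; positive B-score means potentiation of KCNQ2 with more thallium influx and brighter signal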
KCNQ2 inh = rat KCNQ2 potassium channel inhibitors, primary screen, cell-based, CHO-K1, FluxOR thallium flux, B-score; 20 min; active compounds read low; B-score at 10 µM; hit rate 1.1% among 310,000;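 active = fluorescence ratio B-score at most minus 3 library SDs, with starting brightness B-score within 2 library SDs, cut at about -5.5 in these data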
Kir21 confirm = mouse Kir2.1 channel blockers, retest, confirmation, cell-based, FluxOR thallium flux, duplicate | shares compounds with KCNQ2 pot | Kir2.1-expressing cells, FluxOR thallium flux fluorescence; active compounds read low | Tl flux remaining, % of negative control (active compounds read low), % at 10 µM | hit rate 41% among 2,300;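 active = Primary-screen hit whose thallium flux fell at least 3 control SD below untreated wells in both duplicates, with normal baseline fluorescence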;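 note: 0% = blank wells without stimulus and 100% = stimulated no-compound controls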
Target sequence (P35561 whole entry, looked up): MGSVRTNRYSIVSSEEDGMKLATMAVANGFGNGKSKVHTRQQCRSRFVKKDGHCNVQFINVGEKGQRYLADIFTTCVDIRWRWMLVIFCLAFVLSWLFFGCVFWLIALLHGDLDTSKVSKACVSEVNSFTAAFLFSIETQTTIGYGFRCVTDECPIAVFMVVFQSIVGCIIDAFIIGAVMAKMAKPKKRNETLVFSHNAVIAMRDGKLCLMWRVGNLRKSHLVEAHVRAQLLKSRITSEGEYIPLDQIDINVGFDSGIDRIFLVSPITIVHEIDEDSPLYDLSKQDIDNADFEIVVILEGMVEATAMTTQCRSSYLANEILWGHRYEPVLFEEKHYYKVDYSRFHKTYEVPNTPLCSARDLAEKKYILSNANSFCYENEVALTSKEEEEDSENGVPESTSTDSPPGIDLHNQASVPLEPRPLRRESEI
HEK293 Tl flux = alters thallium flux in parental HEK293 cells, Kir2.1 counter-screen; hit rate 19% among 2,300; FluxOR signal as % of negative control (100 = no effect), % at 10 µM; shares compounds with KCNQ2 pot; FluxOR thallium flux fluorescence; 0% = unstimulated blank wells;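 active = dye signal at least 3 control SD above or below untreated wells in both duplicates, raw fluorescence within 3, either direction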;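 note: percent is based on the flux ratio of peak minus minimum fluorescence over baseline F0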
CHO-K1 Tl ctr = nonspecific thallium flux increase in parental CHO-K1, confirmation, counter-screen for KCNQ2 potentiator project, cell-based, FluxOR thallium flux, duplicate; AID 2282, 2010; parental CHO-K1 cells, FluxOR thallium flux fluorescence; zero = vehicle mean+3SD, 100% = vehicle-minus-blank window; activity increase over 3SD of controls, % at 10 µM; hit rate 43% among 1,200; shares compounds with KCNQ2 pot;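 active = signal rise of at least 3 SD above the untreated control mean, in both duplicate wells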;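 note: counter screen of KCNQ2 potentiator hits so any rise reflects channel-independent effects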
KCNQ1 sel pot = human KCNQ1 channel potentiation off-target, confirmation, selectivity assay for KCNQ2 potentiator project, cell-based, CHO, FluxOR thallium flux. AID 2283, 2010. hit rate 28% among 1,200. CHO KCNQ1 stable, FluxOR thallium flux fluorescence; beyond 3SD, as % of vehicle-control signal. activation over 3SD threshold, % at 10 µM. shares compounds with KCNQ2 pot;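 active = fluorescence ratio rise of at least 3 SD of vehicle wells above their mean, in both replicate wells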;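 note: 0% = vehicle mean plus 3 SD and 100% = vehicle minus unstimulated blank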
KCNQ2 pot confirm = rat KCNQ2 channel potentiators, confirmation, cell-based, CHO, FluxOR thallium flux, duplicate. shares compounds with KCNQ2 pot. potentiation, less the hit threshold, % at 10 µM. hit rate 68% among 1,200. CHO-KCNQ2 cells, FluxOR thallium flux fluorescence;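 active = fluorescence ratio rising 3 SD or more over the vehicle control mean in both replicates, plus primary screen hit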;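 note: peak minus minimum thallium fluorescence divided by baseline after K/Tl stimulus; 0% = vehicle mean plus 3 SD and 100% = vehicle minus unstimulated blank difference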
Kir2-1 sel = mouse Kir2.1 channel activation off-target, confirmation, selectivity assay for KCNQ2 potentiator project, cell-based, HEK293, FluxOR thallium flux. hit rate 2% among 1,200. shares compounds with KCNQ2 pot. HEK293 Kir2.1, FluxOR thallium flux fluorescence. activity over 3SD threshold, % at 10 µM;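 active = fluorescence ratio rise of at least 3 SD above the vehicle-control mean, seen in both replicates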;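 note: 0% = vehicle mean plus 3 SD and 100% = vehicle minus no-stimulus blank window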
KCNQ2 W236L MoA = potentiators of retigabine-insensitive KCNQ2 W236L, mechanism study for KCNQ2 potentiator project, cell-based, rat KCNQ2 W236L, CHO, automated patch clamp. shares compounds with KCNQ2 pot. automated patch clamp current. current increase over 3SD of negative controls (%), active compounds read high, % at 25 µM. hit rate 10% among 940. AID 2558, 2010;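 active = current increase at least 3 SD of the untreated controls above them in both duplicate recordings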
* marks the source's active call; other numbers are inactive results; i = inactive; x = no result shown.

SMILES	KCNQ2 pot	KCNQ2 inh	Kir21 confirm	HEK293 Tl flux	others
COc1ccc(CC(=O)Nc2nc(C(C)(C)C)cs2)cc1	x	i	30%*	i
CC1CC(C)CN(C(=O)CCC(=O)Nc2nnc(C3CCCCC3)s2)C1 (stereo unspecified)	1.4	i	x	x
CC(OC(=O)c1cccc(-n2cnnn2)c1)C(=O)Nc1cccc(Cl)c1 (stereo unspecified)	1.2	i	i	i
Cc1ccccc1OCCNCC(C)O (stereo unspecified)	x	i	x	x
Cc1ccc(Oc2ccc(NC(=O)c3ccco3)cc2)cc1	14*	i	i	73%*	CHO-K1 Tl ctr=-7;KCNQ1 sel pot=-30;KCNQ2 pot confirm=33*;Kir2-1 sel=-43;KCNQ2 W236L MoA=19%*
CC(C)(CC(=O)O)CC(=O)N1CCN(c2nc3cc(Cl)ccc3s2)CC1	1.5	i	x	x
O=c1c2ccccc2sn1-c1ccccc1	x	i	x	x
Cc1ccc(/C=N\NC(=O)c2ccc3c(c2)OCO3)o1	0.15	i	x	x
COCCCNC(=O)c1ccc(S(=O)(=O)c2ccc(Cl)cc2)c(NC(C)=O)c1	0.24	i	x	x
Cc1cc(C)c(Cn2c3ccccc3c3cnn(CC(=O)NCc4ccccn4)c(=O)c32)c(C)c1	14*	i	i	i	CHO-K1 Tl ctr=-40;KCNQ1 sel pot=-14;KCNQ2 pot confirm=8.7*;Kir2-1 sel=-12;KCNQ2 W236L MoA=i
COc1ccc(CN2CCC(C(=O)c3cccc(Cl)c3)CC2)cc1	0.01	i	x	x
CC1(C)C2CCC1(CS(=O)(=O)N1CCC(C(=O)O)CC1)C(=O)C2 (stereo unspecified)	x	i	x	x
Cc1cc(OCC(=O)NNC(=O)c2cccnc2)cc(C)c1Cl	0.42	i	x	x
CC(C)(C)c1cc(C(=O)NNC(=O)c2ccc(Cl)cc2)no1	9.1*	i	i	266%*	CHO-K1 Tl ctr=1.4*;KCNQ1 sel pot=88*;KCNQ2 pot confirm=5.3*;Kir2-1 sel=-42;KCNQ2 W236L MoA=i
COc1ccc(C2CC(=O)OC3=C2C(=O)CC(C)(C)C3)c(OC)c1 (stereo unspecified)	0.09	i	x	x
CC1=C(C(=O)Nc2ccccc2)C(c2ccco2)C(C#N)=C(SCC(=O)OC(C)C)N1 (stereo unspecified)	0.08	i	x	x
O=C(NC(=S)Nc1ccccc1Cl)c1csnn1	15*	i	i	408%*	CHO-K1 Tl ctr=79*;KCNQ1 sel pot=-19;KCNQ2 pot confirm=72*;Kir2-1 sel=-18;KCNQ2 W236L MoA=i
COc1cccc(N2CCN(C(=O)c3cc4ccc(OC)cc4[nH]3)CC2)c1	1.2	i	x	x
Cc1ccc(S(=O)(=O)Nc2ccc(-c3ccc4nncn4n3)cc2)cc1	0.77	i	x	x
C/C(CC(=O)NCc1ccco1)=N\NC(=O)COc1ccc(C)cc1	0.41	i	x	x
C#CCNC(=O)C1=C[C@H](c2ccc(Br)cc2)C[C@H](OCCCCO)O1	0.01	i	x	x
COc1ccccc1NC(=O)Cc1ccc(-c2ccccc2)cc1	x	i	x	x
Cc1ccc(C(=O)O/N=C2\CC3CCC2(C)C3(C)C)cc1 (stereo unspecified)	x	i	x	x
Clc1ccc(OCCCNCc2ccccc2)c(Br)c1	x	i	9.5%*	74%*
Clc1ccc(-c2nnc(-c3ccco3)nc2N2CCCCC2)cc1	x	i	x	x
SMILES	KCNQ2 pot	KCNQ2 inh	Kir21 confirm	HEK293 Tl flux	others
O=C1NC(c2ccccc2)=C(c2nc3ccccc3s2)C(c2ccccc2)N1 (stereo unspecified)	5.9*	i	i	i	CHO-K1 Tl ctr=18*;KCNQ1 sel pot=-18;KCNQ2 pot confirm=8.2*;Kir2-1 sel=-19;KCNQ2 W236L MoA=i
O=C(NCC1CCCO1)c1cc([N+](=O)[O-])ccc1Cl (stereo unspecified)	0.39	i	x	x
O=[N+]([O-])c1cccc(S(=O)(=O)Nc2nc3ccccc3nc2Nc2cccc(S(=O)(=O)N3CCCCC3)c2)c1	8.2*	i	i	i	CHO-K1 Tl ctr=-13;KCNQ1 sel pot=17*;KCNQ2 pot confirm=-26;Kir2-1 sel=-39
CCN(CCNC(=O)c1ccc(C#N)cc1)c1cccc(C)c1	x	i	x	x
Cc1ccc(C(=O)NC(=S)N(C)C2CCCCC2)cc1	5.7*	i	i	212%*	CHO-K1 Tl ctr=-37;KCNQ1 sel pot=18*;KCNQ2 pot confirm=31*;Kir2-1 sel=-20;KCNQ2 W236L MoA=i
S=C1NC[C@H](c2ccccc2)N1CCCCC1CCCCC1	0.4	i	x	x
CCCCOCCCNC(=O)c1ccc2c(c1)OCO2	6.5*	i	i	i	CHO-K1 Tl ctr=1.4*;KCNQ1 sel pot=-14;KCNQ2 pot confirm=-26;Kir2-1 sel=-38
C=CCSc1nc2sc3c(c2c(=O)n1CC)CCc1ccccc1-3	5.7*	i	i	194%*	CHO-K1 Tl ctr=-1;KCNQ1 sel pot=-16;KCNQ2 pot confirm=18*;Kir2-1 sel=-31;KCNQ2 W236L MoA=6.7%*
N#CC(c1ccc(O)cc1)c1ncc(C(F)(F)F)cc1Cl (stereo unspecified)	2.2	i	48%*	i
Fc1cccc2sc(Nc3nc4c(F)cccc4s3)nc12	1.3	i	i	i
CN(c1ccccc1C(=O)Nc1cccc([N+](=O)[O-])c1)S(=O)(=O)c1ccccc1	x	i	x	x
CC1CCCC/C1=N/Nc1ccc([N+](=O)[O-])cc1[N+](=O)[O-] (stereo unspecified)	0.38	i	x	x
CCC(C)c1ccc(NC(=S)NC2CCN(Cc3ccccc3)CC2)cc1 (stereo unspecified)	x	i	x	x
COc1ccccc1-n1c(SCC(=O)NCc2ccc3c(c2)OCO3)nc2cc([N+](=O)[O-])ccc21	x	i	x	x
O=S(=O)(c1ccccc1)N(CC1CO1)c1cccc2ccccc12 (stereo unspecified)	1.1	i	x	x
COc1cccc(C(=O)NCCS(=O)(=O)N2CCC(C)CC2)c1	0.13	i	x	x
O=C(O)c1cc(NN=C2c3ccccc3-c3ccccc32)ccc1Cl	9.2*	i	i	i	CHO-K1 Tl ctr=51*;KCNQ1 sel pot=-14;KCNQ2 pot confirm=51*;Kir2-1 sel=-44;KCNQ2 W236L MoA=22%*
O=C(NC1CCCC1)c1cc2nc(-c3ccccc3)cc(-c3ccccc3)n2n1	x	i	x	x
Cc1nn(S(=O)(=O)c2ccccc2)c(C)c1S(=O)(=O)N1CCOCC1	x	i	x	x
CCOC(=O)C1=NN(C(=O)Cc2ccccc2)C(O)(c2ccc(Cl)cc2)C1 (stereo unspecified)	x	i	x	x
CC(C)(C)c1ccc(Oc2ccc(N)cn2)cc1	12*	i	i	68%*	CHO-K1 Tl ctr=65*;KCNQ1 sel pot=-19;KCNQ2 pot confirm=73*;Kir2-1 sel=-34;KCNQ2 W236L MoA=i
CCNC(=S)/N=C(/Nc1ccccc1)Nc1nc(C)cc(C)n1	0.68	i	i	i
